Only a selection was taken, and hits are over-represented in it overall.
DUX4 inh = blocks DUX4-driven transcriptional activation. activity change, negative = inhibition, % (test concentration not listed). 293T-iDUX4 ZSCAN4-Gaussia luciferase reporter, 24 h; active compounds read low. AID 1224904. hit rate 0.8% among 37,000;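 active means mean inhibition of at least 10% in the main channel, exceeding the control channel by a set limit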;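 further: 0% = median of neutral control wells and -100% = median of positive control wells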
Numbers without * were called inactive; ! = not active in a repeat.

SMILES | DUX4 inh
C[C@H]1CN([C@@H](C)CO)C(=O)CCCn2nncc2CO[C@@H]1CN(C)Cc1ccc(C(F)(F)F)cc1 | -4
COc1ccc2c3c(n(C)c2c1)[C@H](CO)N(CC1CC1)CC31CN(C(=O)Nc2ccc(F)cc2F)C1 | -5
CC(=O)N1CC2(C1)[C@@H](c1ccccc1)[C@H](CO)N2C(=O)c1ccncc1 | -2
CC(C)CC#Cc1ccc([C@@H]2[C@H](CO)N3CCCCN(S(=O)(=O)c4ccc(F)cc4)C[C@@H]23)cc1 | 1
CN(C)CC(=O)N1CC2(C1)[C@@H](c1ccccc1)[C@@H](CO)N2C(=O)C1CCCC1 | 0
C[C@H](CO)N1C[C@H](C)[C@@H](CN(C)S(=O)(=O)c2ccc(Cl)cc2)OCc2cn(nn2)CCCC1=O | -3
COc1ccc(-c2ccc3n(c2=O)C[C@H]2[C@H](CO)[C@@H](C(=O)Nc4ccccc4)[C@@H]3N2C)cc1 | 0
N#Cc1cccc(-c2ccc3c(c2)[C@H]2[C@H](CCN2Cc2ccncc2)[C@@H](CO)N3)c1 | -47*
COc1cccc(CN2[C@@H]3CNC[C@H]2[C@H]3c2ccc(-c3ccccc3OC)cc2)c1 | 8
CCCN1[C@H](C(=O)N(C)C)[C@@H](CO)[C@@H]2Cn3c(ccc(-c4ccc(OC)cc4)c3=O)[C@@H]21 | -1
C[C@@H]1CC=CC[C@@H](c2ccc(F)cc2)NC(=O)[C@H](C)N(C)C(=O)c2ccccc2O1 (mixture of isomers) | 2
O=C(C[C@@H]1CC[C@H]2NC[C@@H](O)COC[C@@H]2O1)Nc1ccccc1 | 9
N#Cc1cccc(-c2ccc([C@H]3[C@H]4CN(S(=O)(=O)c5ccccc5)CCCCN4[C@H]3CO)cc2)c1 | 3
COc1cccc(CN2C[C@@H]3N[C@H](C2)C3c2ccc(-c3ccccc3C)cc2)c1 (some centres not stated) | -35*!
c1cncc(-c2ccc(C3[C@@H]4CN(Cc5ccc6c(c5)OCO6)C[C@H]3N4)cc2)c1 (some centres not stated) | -34*!
C[C@@H]1CCCCO[C@@H](CN(C)C(=O)Cc2ccccc2)[C@H](C)CN([C@@H](C)CO)C(=O)c2cc(NC(=O)c3ccncc3)ccc2O1 | 1
CC(C)CC#Cc1ccc([C@H]2[C@@H](CO)N3CCCCN(S(=O)(=O)c4ccc(F)cc4)C[C@@H]23)cc1 | -34*
COc1ccc(C#Cc2ccc([C@@H]3[C@@H](CO)N4CCCCN(S(=O)(=O)c5ccccc5)C[C@H]34)cc2)cc1 | -5
CS(=O)(=O)N1C[C@@H]2N[C@H](C1)[C@@H]2c1ccc(-c2ccccc2)cc1 | -51*
CN(C)CC(=O)N1[C@H](C#N)[C@H](c2ccccc2-c2cccc(C(=O)N(C)C)c2)[C@H]1CO | 14
N#Cc1cccc(-c2ccc(C3[C@@H]4CN(Cc5cocn5)C[C@H]3N4)cc2)c1 (some centres not stated) | 5
C[C@H]1CN([C@@H](C)CO)C(=O)c2c(c3ccccc3n2C)-c2ccccc2CO[C@@H]1CN(C)Cc1ccncc1 | 5
N#Cc1cccc(-c2ccc([C@@H]3[C@@H](CO)N4CCCCN(Cc5ccccc5F)C[C@H]34)cc2)c1 | -33*
C/C=C/c1ccc([C@H]2[C@@H](CO)N(CCC(F)(F)F)C23CN(C(C)=O)C3)cc1 | 2
COc1ccccc1-c1ccc(C2[C@@H]3CN(Cc4cccc(F)c4)C[C@H]2N3)cc1 (some centres not stated) | -48*
SMILES | DUX4 inh
C[C@@H]1CN([C@H](C)CO)C(=O)c2c(c3ccccc3n2C)-c2ccccc2CO[C@@H]1CN(C)Cc1ccc(Cl)c(Cl)c1 | -19*
CC=Cc1ccc2n(c1=O)C[C@H]1[C@H](CO)[C@@H](C(=O)NCC3CCCCC3)N(C(C)=O)[C@@H]21 (mixture of isomers) | 2
C/C=C/c1ccc([C@H]2[C@@H](CO)N3CCCCN(C(=O)Nc4ccc(F)cc4)C[C@@H]23)cc1 | 15
CO[C@@H]1CN(C)C(=O)c2ccc(NC(=O)Nc3cccc(F)c3)cc2OC[C@@H](C)N(C(=O)Nc2c(C)noc2C)C[C@H]1C | -2
O=C(C1CC1)N1CC2(C1)[C@@H](c1ccccc1)[C@@H](CO)N2Cc1nccs1 | -2
COc1ccccc1C(=O)Nc1ccc2c(c1)OC[C@H](C)N(CC1CC1)C[C@H](C)[C@@H](OC)CN(C)C2=O | -10
CO[C@@H]1CC[C@H]2CCOc3ccc(C#N)cc3C(=O)N(C)C[C@@H](OC)[C@@H](C)C(=O)N(C)C[C@H]1O2 | -2
CN(C)C(=O)c1ccc(-c2ccc([C@@H]3[C@H](CO)N4CCCCN(CCC(F)(F)F)C[C@@H]34)cc2)cc1 | 3
CCC(=O)N1CC2(C1)[C@H](c1ccc(C3=CCCC3)cc1)[C@H](CO)N2C(=O)COC | 3
CN(C)CC#Cc1ccc([C@@H]2[C@H](CO)N3CCCCN(C(=O)Nc4cc(F)ccc4F)C[C@@H]23)cc1 | 20
CC(C)(O)C#Cc1ccc([C@H]2[C@H]3CN(Cc4ccccc4F)CCCCN3[C@H]2CO)cc1 | 3
CC(=O)N1[C@H](CO)[C@@H](c2ccccc2)C12CN(C(=O)c1ccccc1)C2 | 4
